# Reference: PubChem BioAssay (NCATS)
# Inconclusive results are not listed. Active and inactive are the calls of the source. Unless noted, the call rests on the fitted dose curve; in most records, active means well fitted curve in the direction sought with a large enough effect; inconclusive means small, poorly fitted or top-dose-only effect, or another doubt; inactive means no such curve, though single readings can be large; an effect the other way counts as inactive or inconclusive.
# Experiments:
# [1] = qHTS profiling for inhibitors of Plasmodium falciparum (3D7) proliferation (AID 743322);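 further: infected erythrocytes exposed to compound for 72 h before lysis; 100% = DMSO vehicle wells and 0% = 0.29 µM artemisinin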; settings: P. falciparum 3D7 proliferation; at 28.7 µM (top of the series)
# In short: (§1)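 Parasite DNA was quantified by SYBR Green I fluorescence (ex 485, em 535 nm) after overnight lysis in saponin/Triton buffer at room temperature. Cultures at 0.3% parasitemia and 2.5% hematocrit were first exposed to compound for 72 h at 37 C; signals were normalised to artemisinin (0.29 uM) and vehicle wells.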
# [2] = qHTS profiling for inhibitors of Plasmodium falciparum (DD2) proliferation (AID 743323; call rule not given here); settings: lower = more inhibition; at 28.7 µM (top of the series)
# In short: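 Parasite DNA quantified by SYBR Green fluorescence (ex 485, em 535 nm) after saponin/Triton lysis and overnight dark incubation. Cultures: 0.3% parasitemia, 2.5% hematocrit, 72 h, 37 C; data scaled between DMSO and 0.29 uM artemisinin.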
# [3] = qHTS profiling for inhibitors of Plasmodium falciparum (HB3) proliferation (AID 743324); settings: Plasmodium falciparum HB3 blood-stage proliferation; at 28.7 µM (top of the series);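 further: 100% = DMSO vehicle wells and 0% = artemisinin-treated control wells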
# In short: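 SYBR Green fluorescence (485 ex/535 em) of lysed cultures, incubated overnight at room temperature in the dark, quantifies parasite DNA. Infected erythrocytes at 0.3% parasitemia and 2.5% hematocrit were exposed 72 h; values normalized to DMSO and 0.29 uM artemisinin controls.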
# [4] = qHTS profiling of the MIPE4 collection as inhibitors of Plasmodium falciparum (3D7) proliferation (AID 743344; call rule not given here;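 further: scaled between DMSO vehicle wells and 0.29 µM artemisinin as full inhibition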); settings: P. falciparum 3D7 in erythrocytes, SYBR Green DNA fluorescence, 72 h; at 28.5 µM (top of the series) unless noted
# In short: as §1
# [5] = qHTS profiling of the MIPE4 collection as inhibitors of Plasmodium falciparum (DD2) proliferation (AID 743345; call rule not given here); settings: P. falciparum Dd2 in erythrocytes, SYBR Green DNA, 72 h; at 28.5 µM (top of the series) unless noted
# In short: as §1
# [6] = qHTS profiling of the MIPE4 collection as inhibitors of Plasmodium falciparum (HB3) proliferation (AID 743347; call rule not given here;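 further: plate controls were DMSO vehicle wells for no effect and artemisinin wells for full effect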); settings: P. falciparum HB3 in erythrocytes, SYBR Green DNA, 72 h; at 28.5 µM (top of the series) unless noted
# In short: as §1
# [7] = High-throughput drug toxicity screening in the BPDCN cell line Gen2.2 (AID 1224824; call rule not given here;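 further: cells exposed to compounds for 48 h before reading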); settings: Gen2.2 BPDCN cells; at 45.8 µM (top of the series) unless noted
# In short: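 Seed 500 exponentially growing Gen2.2 cells/well; add compounds by pin tool; incubate 48 h, 37 °C, 5% CO2; add CellTiter-Glo, 15 min RT; read luminescence. % activity vs DMSO (100%) and bortezomib (0%).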
# [8] = qHTS assay for measurement of the activity of small molecule inhibitors on Zika virus induced Caspase-3 activity in human iPSC derived neural progenitor cells (hNPCs) (AID 1224857); further: % of control where 0% means no effect; nearly all actives have a fitted effect of over 65% in size
# In short: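 After overnight (16–20 h) culture at 350 cells/well, hNPCs get compound, then ZIKV 2 FFU/cell one hour later. Six hours on, Caspase-Glo 3/7 is added and luminescence measured.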
# [9] = qHTS Screen of the MIPE 4.0 Collection Against Ewings Sarcoma (TC71) (AID 1259253); further: nearly all actives have a fitted effect of over 40% in size; further: potency means the concentration at half of the fitted maximal effect
# In short: (§2)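 Compound titrations go onto adherent log-phase cells 4 h after seeding, incubate 48 h at 37C, then CellTiter-Glo luminescence reports viability relative to DMSO and cell-free controls.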
# [10] = qHTS Screen of the MIPE 4.0 Collection Against Ewings Sarcoma (EW8) (AID 1259255); further: nearly all actives have a fitted effect of over 35% in size; further: potency means the concentration at half of the fitted maximal effect;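 on viability: 100% = DMSO-treated cells and 0% = medium-only wells without cells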
# In short: as §2
# [11] = qHTS Screen of the MIPE 4.0 Collection Against Ewings Sarcoma (TC32) (AID 1259256); further: nearly all actives have a fitted effect of over 45% in size; further: potency means the concentration at half of the fitted maximal effect
# In short: as §2
# [12] = qHTS profiling of the MIPE4 collection as inhibitors of Plasmodium falciparum (DD2) proliferation (Rep 2) (AID 743346; call rule not given here); settings: P. falciparum Dd2 in erythrocytes, SYBR Green DNA, 72 h; at 28.5 µM (top of the series) unless noted
# In short: as §1
# [13] = High-throughput drug toxicity screening in the BPDCN cell line Cal-1 (AID 1224825; call rule not given here); settings: Cal-1 BPDCN cell viability, qHTS; at 45.8 µM (top of the series) unless noted
# In short: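 Viability of the BPDCN line Cal-1 is measured as ATP-based luminescence (CellTiter-Glo) following 48 h incubation with compounds. Percent activity uses DMSO-treated wells as 100% and 9.2 uM bortezomib as 0%.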
# [14] = qHTS Screen of the MIPE 4.0 Collection Against Ewings Sarcoma (RDES) (AID 1259252); further: nearly all actives have a fitted effect of over 35% in size; further: potency means the concentration at half of the fitted maximal effect
# In short: as §2
# [15] = qHTS assay for measurement of the activity of small molecule inhibitors on Zika virus induced Caspase-3 activity in human astrocytoma cells (AID 1224859);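 further: plate controls were ZIKV-infected untreated cells for no effect and uninfected cells for full effect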
# In short: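 Inhibition of Zika-induced caspase-3/7 activity: SNB-19 cells, 1 h compound pretreatment, ZIKV 2 FFU/cell for 6 h at 37 C, Caspase-Glo luminescence read-out.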
# [16] = Identifying Small Molecule Inhibitors of Pancreatic Cancer Stem Cells (SN12C, Adherent) (AID 1259358);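 further: cell survival measured after 48 h of compound exposure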
# In short: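 Viability is scored by CellTiter-Glo luminescence 48 h after dosing, expressed as percent activity against vehicle and no-cell references. Spheroid formats rely on cells cultured 14 days in stem cell media beforehand.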
Compound,remaining parasite growth % (stronger effect = lower value) [1] [%],"activity, percent of control [2] [%]","remaining proliferation (% of control), lower = more inhibition [3] [%]","parasite growth, % of DMSO control [4]","parasite growth remaining, % of DMSO control (lower = more inhibition) [5] [%]","growth, % of control [6]","cell viability, % of control (lower = more cytotoxic) [7] [%]",Potency [8],Potency [9],Potency [10],Potency [11],"parasite growth, % of control (lower = inhibition) [12]",viability (% of control) [13],Potency [14],Potency [15],Potency [16]
COc1cc2c(Oc3ccc(NC(=O)C4(C(=O)Nc5ccc(F)cc5)CC4)cc3F)ccnc2cc1OCCCN1CCOCC1,-2.01,-0.633,-0.88,7.43%,5.88,8.86%,10.2,inactive,3.32 µM (active),1.32 µM (active),1.66 µM (active),–,–,–,–,–
Cc1cc(Nc2cc(CN3CCOCC3)c3nc(C)c(Cc4ccc(Cl)cc4F)n3n2)n[nH]1,–,–,–,–,7.86,5.44%,–,inactive,14.8 µM (active),3.32 µM (active),3.72 µM (active),12.5%,2.99%,16.6 µM (active),–,–
Cc1cc(Nc2ncnc3ccc(-c4ccc(CNCCS(C)(=O)=O)o4)cc23)ccc1Oc1ccn2ncnc2c1,–,–,–,5.93%,7.77,2.65%,–,–,14.8 µM (active),16.6 µM (active),16.6 µM (active),7.94%,–,18.7 µM (active),inactive,–
CN1CCN(c2ccc3nc(-c4c(N)c5c(F)cccc5[nH]c4=O)[nH]c3c2)CC1,-2.13,-0.739,-3.26,3.66%,–,2.91%,–,inactive,11.8 µM (active),5.9 µM (active),14.8 µM (active),7.17%,–,14.8 µM (active),–,–
COc1cc(C)c(Sc2cnc(NC(=O)c3ccc(CNC(C)C(C)C)cc3)s2)cc1C(=O)N1CCN(C(C)=O)CC1 (stereo unspecified),–,–,–,16.2%,16,4.37%,–,inactive,18.7 µM (active),3.72 µM (active),5.9 µM (active),18.9%,6.82%,14.8 µM (active),inactive,–
C1Cc2[nH]nc(-c3nn[nH]n3)c2C1,48.8,98.8,–,96.6%,93.2,108%,–,–,inactive,inactive,inactive,178%,98.5%,inactive,inactive,inactive
CCc1cc2c(cc1N1CCC(N3CCOCC3)CC1)C(C)(C)c1[nH]c3cc(C#N)ccc3c1C2=O,–,–,–,–,8.84,12.5%,–,inactive,inactive,inactive,inactive,33.7%,76.4%,inactive,–,–
Cc1cc(Nc2cc(N3CCN(C)CC3)nc(C=Cc3ccccc3)n2)n[nH]1,0.147,3.11,0.814,5.15% [at 57.5 µM],–,2.5% [at 57.5 µM],–,inactive,2.41 µM (active),1.71 µM (active),2.41 µM (active),8.07% [at 57.5 µM],3.23% [at 92.2 µM],5.4 µM (active),inactive,–
